Active and inactive are the calls of the source. Rule for the calls: active = hit-call score of the fitted dose curve at least 0.9, where 1 is the maximum; inactive = score below 0.9.
The compounds below were run on NCBI gene 447152 (assay: CCTE_GLTED_xIYD: CCTE's Xenopus Iodotyrosine Deiodinase (xIYD) Inhibition Assay, Great Lakes Toxicology and Ecology Division (GLTED) Lab).
Experimental: CCTE_GLTED_xIYD is a cell-free, single-readout assay that uses Xenopus (frog) iodotyrosine deiodinase (xIYD) enzyme from liver microsomes. Assay is based on iodide release measured by the Sandell-Kolthoff method and is run in 96-well plate format with assay plates run in triplicate (n=3) with measurements taken at 3 hours after chemical dosing. Platewise-normalization was used based on positive control (3-Nitro-L-tyrosine, MNT) and negative/solvent controls (DMSO, NaOH).CCTE_GLTED_xIYD is the assay component measured from the CCTE_GLTED_xIYD assay. It measures substrate involved in regulation of catalytic activity using spectrophotometry. The assay measures the deiodination activity of Xenopus (frog) IYD on the substrate monoiodotyrosine (MIT). After 3h incubation of substrate, enzyme, and test chemical, the components are applied to a 96-well Dowex column. Free iodide is not retained by the column and is separated from interfering assay components. The free iodide is measured by the Sandell-Kolthoff reaction in which the rate of reduction of cerium (Ce+4 to Ce+3) by arsenic (As+3 to As+5) is increased by the presence of iodide. This is observed as the loss of yellow color in the reaction and the quantified by the change in absorbance at 420 nm. The change in reaction rate is proportional to the amount of iodide present.Data from the assay component CCTE_GLTED_xIYD was analyzed at the assay endpoint CCTE_GLTED_xIYD in the positive analysis fitting direction relative to DMSO as the negative control and baseline of activity. Using a type of enzyme reporter, loss-of-signal activity can be used to understand iodotyrosine deiodinase activity. To generalize the intended target to other relatable targets, this assay endpoint is annotated to the 'dehalogenase' intended target family, where the subfamily is 'iodotyrosine deiodinase'.
Human transthyretin (TTR) assay, developed at Great Lakes Toxicology and Ecology Division (GLTED) within the EPA's Center for Computational Toxicology and Exposure (CCTE), is designed to test the chemicals' ability to displace T4 from the TTR protein. TTR (0.125uM) is incubated in presence of test chemical for 2 hours during which disrupting chemicals displace ANSA from the TTR protein. Results read fluorescence at 380 excitation and 475 emission.

| Structure (SMILES) | AC50 | outcome |
| --- | --- | --- |
| O=C(O)C(F)(F)OC(F)(F)C(F)(F)OC(F)(F)C(F)(F)OC(F)(F)C(F)(F)C(F)(F)C(F)(F)F | 93.8 µM (active) | – |
| O=C(Cl)C(F)(F)C(F)(F)C(F)(F)C(F)(F)C(F)(F)C(F)(F)C(F)(F)C(F)(F)F | – | inactive |
| O=C(O)C(F)(F)C(F)(F)C(F)(F)C(F)(F)C(F)(F)C(F)(F)C(F)(F)C(F)(F)Cl | 38.9 µM (active) | – |
| O=S(=O)(O)C(F)(F)C(F)(F)C(F)(F)C(F)(F)C(F)(F)C(F)(F)C(F)(F)F | 19.8 µM (active) | – |
| N[C@@H](Cc1ccc(O)c([N+](=O)[O-])c1)C(=O)O | 0.113 µM (active) | – |
| O=S(=O)(Cl)C(F)(F)C(F)(F)C(F)(F)C(F)(F)C(F)(F)C(F)(F)C(F)(F)C(F)(F)F | – | inactive |
| O=C(O)C(F)(F)C(F)(F)C(F)(F)C(F)(F)C(F)(F)C(F)(F)C(F)(F)C(F)(F)C(F)(F)C(F)F | 64.2 µM (active) | – |
| O=C(O)CCC(F)(F)C(F)(F)C(F)(F)C(F)(F)C(F)(F)C(F)(F)C(F)(F)F | – | inactive |
| O=P(O)(O)CCC(F)(F)C(F)(F)C(F)(F)C(F)(F)C(F)(F)C(F)(F)C(F)(F)C(F)(F)F | 65.4 µM (active) | – |
